Structures are written as SMILES. Compounds without any hit were thinned out: in the full panel of roughly 83,000, 20% have a hit.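 Cell lines were cultured in 96-well plates, exposed to a single compound concentration, and assessed for percent growth 48 hours later.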 Values without a mark were called inactive. The source made the active and inactive calls. The calls were made as follows: active = growth percent below 10; inactive = the rest.

Among the test systems are NCI-H23 lung; NCI-H226 lung; NCI-H322M lung; HOP-62 NSCLC; NCI-H460 lung; HOP-92 NSCLC; NCI-H522 lung; A549/ATCC NSCLC; 786-0 renal; COLO 205 colon; DU-145 prostate; K-562 leukemia; MALME-3M melanoma; MDA-MB-231 breast; RXF 393 renal; SF-268 CNS; SF-295 CNS; SF-539 CNS; UACC-257 melanoma; M14 melanoma.
Common to all, as to test: NCI-60 one-dose screen, 48 h (100 = growth as untreated, 0 = no growth, -100 = all killed)
What all share (details): 10 µM unless noted

On to `COc1ccc2c(c1)C(C)Cc1c(Cl)ncnc1N2C` (stereo not given), for which the growth with NCI-H23 lung is 7.68% (active); with NCI-H226 lung, -3.41% (active); in the assay with NCI-H322M lung, 36.1%; in the assay with HOP-62 NSCLC, 11.8%; in the assay with NCI-H460 lung, 16.6%; in the assay with HOP-92 NSCLC, 6.91% (active). The growth is -49.9% (active) in the assay on NCI-H522 lung; 15% in the assay with A549/ATCC NSCLC; 7.84% (active) in the assay with 786-0 renal; -66% (active) with COLO 205 colon; 35.3% with DU-145 prostate; 9.21% (active) with K-562 leukemia. Besides, the growth with MALME-3M melanoma was 41.4%; in the assay on MDA-MB-231 breast it was -45.3% (active); with RXF 393 renal, -8.62% (active); in the assay on SF-268 CNS, 10.5%; in the assay with SF-295 CNS, 15.2%; in the assay with SF-539 CNS it was 28%. Further, the growth is 13.6% with UACC-257 melanoma and 12.1% with M14 melanoma.

Take `O=C(Nc1ccc(CN2CCOCC2)c(C(F)(F)F)c1)c1nc2ccc3[nH]ncc3c2c2c1CCCC2`: the growth is 93.2% in the assay with NCI-H23 lung; 91.2% in the assay with NCI-H226 lung; 102% with NCI-H322M lung; 78.8% in the assay with HOP-62 NSCLC; 90.1% in the assay on NCI-H460 lung; 99.2% in the assay on HOP-92 NSCLC. The growth is 87.3% with NCI-H522 lung; 63.3% in the assay on A549/ATCC NSCLC; 101% in the assay on 786-0 renal; 83.4% with COLO 205 colon; 104% with DU-145 prostate; 82.8% with K-562 leukemia. For the same compound, the growth in the assay with MALME-3M melanoma was 106%; with MDA-MB-231 breast, 95.9%; in the assay with RXF 393 renal, 99.7%; in the assay with SF-268 CNS it was 103%; in the assay with SF-295 CNS it was 97.7%; in the assay on SF-539 CNS, 99.1%. For the same compound, the growth in the assay with UACC-257 melanoma is 88.9%; in the assay with M14 melanoma, 91.6%.

Regarding `CCOc1cccc2c(NC(C)CCCN(CC)CC)c(C)cnc12` (stereo not given), the growth in the assay on NCI-H23 lung was 110%; in the assay on NCI-H226 lung it was 103%; with NCI-H322M lung it was 91.8%; in the assay on HOP-62 NSCLC, 98.9%; in the assay with NCI-H460 lung it was 110%; with HOP-92 NSCLC, 97%. Further, the growth was 94.7% in the assay with NCI-H522 lung; 91.4% with A549/ATCC NSCLC; 103% in the assay with 786-0 renal; 77.1% in the assay with COLO 205 colon; 110% in the assay on DU-145 prostate; 101% with K-562 leukemia. In addition, the growth is 116% with MALME-3M melanoma; 78.7% in the assay with MDA-MB-231 breast; 102% in the assay with RXF 393 renal; 87.6% in the assay on SF-268 CNS; 109% in the assay on SF-295 CNS; 102% in the assay on SF-539 CNS. Also, the growth in the assay with UACC-257 melanoma is 108%; in the assay with M14 melanoma it was 104%.

For the compound `CCCCN(CCCC)CC(O)c1ccc(OCc2ccccc2)c2ccccc12` (stereo not given), the growth was 61.2% with NCI-H23 lung; 104% with NCI-H226 lung; 90% with NCI-H322M lung; 109% with HOP-62 NSCLC; 83.1% in the assay on NCI-H460 lung; 76.6% with HOP-92 NSCLC. Besides, the growth in the assay on NCI-H522 lung is 23.7%; in the assay on A549/ATCC NSCLC, 86.1%; in the assay with 786-0 renal, 84.6%; in the assay on COLO 205 colon it was 87.9%; in the assay with DU-145 prostate it was 89.6%; in the assay on K-562 leukemia, -4.85% (active). The growth in the assay on MALME-3M melanoma was 58.6%; in the assay on MDA-MB-231 breast it was 74.9%; in the assay on RXF 393 renal, 106%; in the assay with SF-268 CNS, 74.5%; with SF-295 CNS, 48.6%; with SF-539 CNS, 101%. Further, the growth in the assay on UACC-257 melanoma is 90.2%; in the assay on M14 melanoma, 72.2%.

On to `N=C(N)c1ccc(-c2ccc(-c3ccc(-c4cccs4)s3)s2)cc1F`, for which the growth in the assay on NCI-H23 lung was 93.2%; with NCI-H226 lung, 95.7%; with NCI-H322M lung it was 26%; with HOP-62 NSCLC, 100%; in the assay with NCI-H460 lung, 13%; in the assay on HOP-92 NSCLC, 94.8%. The growth in the assay with NCI-H522 lung is 100%; with A549/ATCC NSCLC, 15.1%; in the assay with 786-0 renal, 99.5%; with COLO 205 colon, 101%; with DU-145 prostate, 107%; in the assay on K-562 leukemia, 15.9%. For the same compound, the growth was 102% with MALME-3M melanoma; 91.2% in the assay with MDA-MB-231 breast; 90.3% in the assay with RXF 393 renal; 98.8% in the assay on SF-268 CNS; 97.5% with SF-295 CNS; 94.7% in the assay on SF-539 CNS. Besides, the figures for the growth in the assay on UACC-257 melanoma and in the assay with M14 melanoma were 102% and 99.4%, respectively.

As for `COc1ccc(C(C(=O)O)c2ccc(OC)cc2)cc1`, the growth with NCI-H23 lung is 113%; with NCI-H226 lung, 104%; with NCI-H322M lung it was 121%; in the assay on HOP-62 NSCLC, 112%; with NCI-H460 lung, 117%; in the assay on HOP-92 NSCLC it was 106%. The growth in the assay with NCI-H522 lung was 106%; with A549/ATCC NSCLC it was 116%; in the assay with 786-0 renal, 107%; with COLO 205 colon, 117%; with DU-145 prostate it was 105%; in the assay with K-562 leukemia, 105%. In addition, the growth in the assay on MALME-3M melanoma is 128%; in the assay on MDA-MB-231 breast, 120%; in the assay with RXF 393 renal, 128%; in the assay with SF-268 CNS, 103%; in the assay with SF-295 CNS it was 104%; in the assay on SF-539 CNS, 105%. For the same compound, the figures for the growth in the assay on UACC-257 melanoma and in the assay on M14 melanoma were 110% and 114%, respectively.

For the compound `CC1=CC[C@@H]2C(C)(C)[C@@H](O)CC[C@@]2(C)[C@@H]1COc1ccc2ccc(=O)oc2c1`, the growth in the assay with NCI-H23 lung is 74.7%; with NCI-H226 lung, 38.2%; with NCI-H322M lung, 91.1%; in the assay on HOP-62 NSCLC, 67.2%; in the assay on NCI-H460 lung, 88.6%; in the assay on HOP-92 NSCLC it was 51.3%. In addition, the growth in the assay with NCI-H522 lung was 25.9%; with A549/ATCC NSCLC, 43%; with 786-0 renal, 92.9%; in the assay on COLO 205 colon, 55.3%; in the assay on DU-145 prostate, 68.9%; in the assay on K-562 leukemia, 36%. Moreover, the growth in the assay on MALME-3M melanoma was 72.3%; in the assay with MDA-MB-231 breast, 78.7%; in the assay on RXF 393 renal, 65%; with SF-268 CNS, 66.1%; in the assay on SF-295 CNS, 46.5%; in the assay with SF-539 CNS, 85.6%. The results for the growth in the assay with UACC-257 melanoma and in the assay on M14 melanoma were 102% and 76.9%, respectively.

The values are drawn from PubChem BioAssay (NCI).
